Nine compounds from PubChem BioAssay (NCI) can be followed below.

This is part of a sample that, as a whole, favours compounds with a hit. Of some 79,000 tested, about 15% had one in any assay. A number with no mark means an inactive call. Active and inactive are the calls of the source. No stated cut-off is given here; in the data, active means growth inhibition above about 70%; inactive means the rest.

A short description of experiment [1]: NCI Yeast Anticancer Drug Screen. Data for the rad50 strain (AID 155).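 Further: 0% = growth of vehicle-only cultures of the same strain.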 Conditions: S. cerevisiae rad50 strain growth inhibition, stronger effect = higher value. The procedure, abridged:
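Genetically altered yeast (DNA repair pathway); compound treatment; growth inhibition vs vehicle ctrl.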

Experiment [2] is described as follows: NCI Yeast Anticancer Drug Screen. Data for the mec2-1 strain (AID 157). Conditions: S. cerevisiae mec2-1 strain, stronger effect = higher value. The procedure, abridged:
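Readout is yeast growth inhibition, normalised to vehicle-treated controls, in the mec2-1 strain exposed to compound.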

Experiment [3] can be described thus: NCI Yeast Anticancer Drug Screen. Data for the sgs1 mgt1 strain (AID 161).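 Further: 0% = growth of cultures given vehicle only.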 The settings on record: S. cerevisiae sgs1 mgt1 strain, stronger effect = higher value. The procedure, abridged:
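This yeast growth screen uses a strain with defined DNA-repair lesions; compound-treated growth is compared with vehicle-treated growth.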

A short description of experiment [4]: NCI Yeast Anticancer Drug Screen. Data for the cln2 rad14 strain (AID 165).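 Further: 0% = growth equal to vehicle treated cultures.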 Conditions: S. cerevisiae cln2 rad14 strain, stronger effect = higher value. Put shortly: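 Relative to vehicle controls, growth inhibition of compound-treated cln2 rad14 yeast was recorded.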
Experiment [5] is described as follows: NCI Yeast Anticancer Drug Screen. Data for the bub3 strain (AID 167). The settings on record: S. cerevisiae bub3 mutant strain, stronger effect = higher value. The procedure, abridged:
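Yeast carrying a defined mutation is treated with each compound, and growth is compared with that of vehicle-exposed cells to give inhibition.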

Experiment [6] is described as follows: NCI Yeast Anticancer Drug Screen. Data for the mlh1 rad18 strain (AID 175). The settings on record: S. cerevisiae mlh1 rad18 strain growth inhibition, stronger effect = higher value. The procedure, abridged:
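Test agents were incubated with a yeast strain of defined genotype (DNA damage repair defect). Inhibition of growth was derived by comparison with vehicle-exposed cultures.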

Where [7] appears, read: at 5.0 µM (retest, dose inferred, filed as 0.5).
Where [8] appears, read: at 50.0 µM (retest, dose inferred, filed as 5.0).

With `S=C(Nc1ccc(N=Nc2ccccc2)cc1)SCc1ccccc1`, the growth inhibition in experiment [1] (setting [7]) was 1%; in experiment [1] (setting [8]) it was 16%; in experiment [1] (at 50.0 µM), 63.3%; in experiment [2] (setting [7]) it was 3%; in experiment [2] (setting [8]), 25%; in experiment [2] (at 50.0 µM) it was 97.7% (active). Besides, the growth inhibition is 4% in experiment [3] (setting [7]); 28% in experiment [3] (setting [8]); 95.6% (active) in experiment [3] (at 50.0 µM); 3% in experiment [4] (setting [7]); 8% in experiment [4] (setting [8]); 89.6% (active) in experiment [4] (at 50.0 µM). The growth inhibition in experiment [5] (setting [7]) is -1%; in experiment [5] (setting [8]) it was 11%; in experiment [5] (at 50.0 µM), 98.5% (active); in experiment [6] (setting [7]) it was -6%; in experiment [6] (setting [8]), 59%; in experiment [6] (at 50.0 µM), 96% (active).
Turning to `CC12CCc3ccccc3C1=Nc1ccccc12` (configuration not stated), the growth inhibition in experiment [1] (setting [7]) is -3%; in experiment [1] (setting [8]), 78% (active); in experiment [1] (at 50.0 µM) it was 78.7% (active); in experiment [2] (setting [7]) it was 2%; in experiment [2] (setting [8]), 89% (active); in experiment [2] (at 50.0 µM) it was 73.2% (active). The growth inhibition is 8% in experiment [3] (setting [7]); 82% (active) in experiment [3] (setting [8]); 58.2% in experiment [3] (at 50.0 µM); -12% in experiment [4] (setting [7]); -20% in experiment [4] (setting [8]); -11.1% in experiment [4] (at 50.0 µM). The growth inhibition in experiment [5] (setting [7]) is 12%; in experiment [5] (setting [8]), 90% (active); in experiment [5] (at 50.0 µM), 88.7% (active); in experiment [6] (setting [7]), -3%; in experiment [6] (setting [8]), 72% (active); in experiment [6] (at 50.0 µM), 55.5%.
With `O=[N+]([O-])c1c(O)cccc1O`, the growth inhibition is 45% in experiment [1] (setting [7]); 98% (active) in experiment [1] (setting [8]); 99% (active) in experiment [1] (at 50.0 µM); 17% in experiment [2] (setting [7]); 99% (active) in experiment [2] (setting [8]); 99.2% (active) in experiment [2] (at 50.0 µM). Also, the growth inhibition in experiment [3] (setting [7]) is 29%; in experiment [3] (setting [8]), 99% (active); in experiment [3] (at 50.0 µM), 99.2% (active); in experiment [4] (setting [7]), 24%; in experiment [4] (setting [8]) it was 99% (active); in experiment [4] (at 50.0 µM) it was 98% (active). The growth inhibition is 14% in experiment [5] (setting [7]); 99% (active) in experiment [5] (setting [8]); 98.9% (active) in experiment [5] (at 50.0 µM); 36% in experiment [6] (setting [7]); 99% (active) in experiment [6] (setting [8]); 98.5% (active) in experiment [6] (at 50.0 µM).
On to `Clc1cc2n[nH]nc2c(Cl)c1Cl`, for which the growth inhibition in experiment [1] (setting [7]) is -6%; in experiment [1] (setting [8]) it was 63%; in experiment [1] (at 50.0 µM) it was 74.8% (active); in experiment [2] (setting [7]), 6%; in experiment [2] (setting [8]) it was 84% (active); in experiment [2] (at 50.0 µM), 95.9% (active). The growth inhibition in experiment [3] (setting [7]) is 16%; in experiment [3] (setting [8]), 83% (active); in experiment [3] (at 50.0 µM), 46.8%; in experiment [4] (setting [7]) it was -17%; in experiment [4] (setting [8]), 65%; in experiment [4] (at 50.0 µM) it was 88.7% (active). The growth inhibition in experiment [5] (setting [7]) was -13%; in experiment [5] (setting [8]), 48%; in experiment [5] (at 50.0 µM), 85.8% (active); in experiment [6] (setting [7]) it was 6%; in experiment [6] (setting [8]) it was 94% (active); in experiment [6] (at 50.0 µM) it was 93.3% (active).
On to `COc1ccccc1NC(=O)/C(=C/n1c(=S)sc2ccccc21)C(C)=O`, for which the growth inhibition in experiment [1] (setting [7]) is -19%; in experiment [1] (setting [8]), 14%; in experiment [1] (at 50.0 µM) it was 38.3%; in experiment [2] (setting [7]), -19%; in experiment [2] (setting [8]), 14%; in experiment [2] (at 50.0 µM), 48%. Moreover, the growth inhibition in experiment [3] (setting [7]) is 7%; in experiment [3] (setting [8]), 20%; in experiment [3] (at 50.0 µM), 63.6%; in experiment [4] (setting [7]) it was 11%; in experiment [4] (setting [8]), 17%; in experiment [4] (at 50.0 µM), 64.2%. Also, the growth inhibition is -9% in experiment [5] (setting [7]); 30% in experiment [5] (setting [8]); 29.5% in experiment [5] (at 50.0 µM); -14% in experiment [6] (setting [7]); 14% in experiment [6] (setting [8]); 47% in experiment [6] (at 50.0 µM).
As to `c1ccc([B-](c2ccccc2)(c2ccccc2)c2ccccc2)cc1`, the growth inhibition in experiment [1] (setting [7]) is -3%; in experiment [1] (setting [8]), -6%; in experiment [1] (at 50.0 µM) it was 98.2% (active); in experiment [2] (setting [7]), -4%; in experiment [2] (setting [8]), -1%; in experiment [2] (at 50.0 µM) it was 95% (active). The growth inhibition is 0% in experiment [3] (setting [7]); -3% in experiment [3] (setting [8]); 98.2% (active) in experiment [3] (at 50.0 µM); 4% in experiment [4] (setting [7]); -16% in experiment [4] (setting [8]); 98.4% (active) in experiment [4] (at 50.0 µM). The growth inhibition was 5% in experiment [5] (setting [7]); 2% in experiment [5] (setting [8]); 93.3% (active) in experiment [5] (at 50.0 µM); 1% in experiment [6] (setting [7]); -2% in experiment [6] (setting [8]); 98.5% (active) in experiment [6] (at 50.0 µM).
Consider `CC1C=CC(C)C2C(=O)C3C(C)C=CC(C)C3C(=O)C12` (configuration not stated), for which the growth inhibition is 0% in experiment [1] (setting [7]); -7% in experiment [1] (setting [8]); -10.3% in experiment [1] (at 50.0 µM); 6% in experiment [2] (setting [7]); 14% in experiment [2] (setting [8]); -6.45% in experiment [2] (at 50.0 µM). In addition, the growth inhibition is -1% in experiment [3] (setting [7]); 9% in experiment [3] (setting [8]); 3.65% in experiment [3] (at 50.0 µM); 18% in experiment [4] (setting [7]); 23% in experiment [4] (setting [8]); 38.5% in experiment [4] (at 50.0 µM). In addition, the growth inhibition in experiment [5] (setting [7]) was -12%; in experiment [5] (setting [8]), 0%; in experiment [5] (at 50.0 µM), 18.9%; in experiment [6] (setting [7]), 1%; in experiment [6] (setting [8]), -7%; in experiment [6] (at 50.0 µM), 8.9%.
For `COC(=O)Cn1/c(=N\N=C(/C)c2ccc(C)cc2)sc2ccccc21`, the growth inhibition in experiment [1] (setting [7]) was -13%; in experiment [1] (setting [8]), 7%; in experiment [1] (at 50.0 µM) it was 35%; in experiment [2] (setting [7]) it was -2%; in experiment [2] (setting [8]) it was -2%; in experiment [2] (at 50.0 µM), 26.7%. The growth inhibition was -10% in experiment [3] (setting [7]); 28% in experiment [3] (setting [8]); 40.4% in experiment [3] (at 50.0 µM); -10% in experiment [4] (setting [7]); 16% in experiment [4] (setting [8]); 15.3% in experiment [4] (at 50.0 µM). For the same compound, the growth inhibition in experiment [5] (setting [7]) is -11%; in experiment [5] (setting [8]) it was 11%; in experiment [5] (at 50.0 µM) it was 35.9%; in experiment [6] (setting [7]), -20%; in experiment [6] (setting [8]), 36%; in experiment [6] (at 50.0 µM), 40.6%.
Consider `Cc1c(CNc2ccc(Cl)c(Cl)c2Cl)cnc2nc(N)nc(N)c12`, for which the growth inhibition in experiment [1] (setting [7]) was 40%; in experiment [1] (setting [8]) it was 86% (active); in experiment [1] (at 50.0 µM), 78.5% (active); in experiment [2] (setting [7]) it was 27%; in experiment [2] (setting [8]), 53%; in experiment [2] (at 50.0 µM) it was 44.5%. The growth inhibition in experiment [3] (setting [7]) is 19%; in experiment [3] (setting [8]), 52%; in experiment [3] (at 50.0 µM), 64.5%; in experiment [4] (setting [7]), 34%; in experiment [4] (setting [8]), 60%; in experiment [4] (at 50.0 µM), 43.4%. In addition, the growth inhibition is 28% in experiment [5] (setting [7]); 46% in experiment [5] (setting [8]); 51.5% in experiment [5] (at 50.0 µM); 30% in experiment [6] (setting [7]); 56% in experiment [6] (setting [8]); -36.1% in experiment [6] (at 50.0 µM).
